Measurements published in PubChem BioAssay AID1347426 (Functional Genomics Laboratory (NCATS/FGL), 2020).
Among all 31,000 sequences or so, about 1,400 (4.5%) were called active.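 The calls were made as follows: active = median seed-adjusted z-score above 1 or below -1; inactive = the rest.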 Only a selection was taken, and actives are over-represented in it overall.

Experiment: Novel Modifiers of Survival Motor Neuron (SMN) Protein: Gene Identification via Genome-wide siRNA Screen
Conditions: HEK293T SMN2-luciferase reporter, siRNA knockdown, 72 h; actives lie on both sides
From the text: Spinal muscular atrophy (SMA) is the most common neuromuscular autosomal recessive disorder and one of the leading genetic causes of infant death. SMA results from mutations inducing loss of function or deletion in the survival of motor neuron-1 gene (SMN1), leading to deficiency of the survival motor neuron (SMN) protein. Although a second nearly identical gene, SMN2, is retained in humans, its expression primarily produces an aberrantly spliced isoform that is largely unstable and quickly degraded. We performed a genome-wide RNAi screen using a cell-based reporter assay to identify genes and pathways that modulate SMN protein stability. The screen identified over 200 genes that led to the greatest increase or decrease in luciferase expression.
Using HEK293T cells stably expressing a luciferase reporter that combines the promoter and splicing based cassettes in tandem with the major portion of the native SMN2 cDNA with luciferase, we performed a genome-wide RNAi screen to identify modulators of SMN protein levels. Luciferase is expressed when full-length SMN protein is generated with luminescence signal proportional to SMN protein levels. Our luciferase-based reporter assay was used to screen Ambion Silencer Select Human Druggable Genome siRNA library (10418 genes, 3 unique siRNAs per gene) using lipid-based reverse transfection.
Briefly, 1 pmol of each siRNA was spotted to a well of a 384-well plate (Corning, Corning, NY) and 20 microL of serum-free DMEM containing […] of Lipofectamine RNAiMax (Life Technologies, Carlsbad, CA) was then added to each well. Transfected cells were maintained at 37 degrees C in 5% CO2 for 72 hours, 20 microL of ONE-Glo Reagent (Promega) was added to wells for luciferase quantification. Raw luminescence reads were normalized to Ambion(R) Silencer(R) Negative Control #2 siRNA, then log10 transformed. A robust statistical measure of median absolute deviation (MAD) to standardize siRNA activities from each screen. Common Seed Analysis was used to help prioritize clean hits as opposed to those appearing to arise from seed based off-target effects. Candidate modulators were defined as the genes having a MAD score greater than 1.0 or less than -1.0.

Row | Sequence | median seed-adjusted z-score
1 | CUCCUGCUGCAAAACAAUATT against SLC25A6 | -0.928 (inactive)
2 | GAAUGUCCCUGCUCCACAATT against SNAI1 | 0.0196 (inactive)
3 | GAAUCCUGAUGGGUAUGAATT against CPD | -0.198 (inactive)
4 | CAAUUCUUAUUGACUCAUATT against IFNA1 | -0.625 (inactive)
5 | CCACAUUGGUUACCACUAATT against ITGAV | 1.17 (active)
6 | GCAACGGGUUUGGAGUCAATT against KRT75 | 0.0773 (inactive)
7 | GCAUGAUGGAUGUUGAUCATT against CCT5 | 0 (inactive)
8 | ACAAAAAGGGCAUACAUUATT against S100A7A | 0.212 (inactive)
9 | GACCAGAUGUGGAUGUAAATT against MIB1 | 0 (inactive)
10 | CCAGGAGAUCUUUGCCUUUTT against SLC4A3 | -0.7 (inactive)
11 | GGUUCAUGUUUGCAAUCUUTT against POLR2B | -4.81 (active)
12 | ACAGCUCCGUGUUGACUCATT against FOXG1 | 0.749 (inactive)
13 | GGCAUGACCUCAUCACAGUTT against RNASE7 | 1.07 (active)
14 | CAAUCCUGUAUCUACCGUATT against OVCH1 | 0.0211 (inactive)
15 | GGCUUUUGAGCAUCCCAAUTT against CDK4 | 0.346 (inactive)
16 | GCAUGUUAUUGAAUUAUCATT against TM9SF2 | 1.09 (active)
17 | GGACCUGAUUGAUGCCGUCTT against PYCR1 | -0.171 (inactive)
18 | GCAGUUCGGCAGUAUCUGUTT against PSMD6 | -1.03 (active)
19 | GGCUUGACCUUUUUCGUCUTT against DYNC2H1 | -0.613 (inactive)
20 | CACUUGAUGUUAUUCGUGUTT against MOAP1 | 0.0405 (inactive)
21 | UCAACAUCGUCUACCAGGATT against SCNN1D | -1.8 (active)
22 | GAUGAUCUGUGAGACCAAATT against BOC | -0.0192 (inactive)
23 | AAUUCCUCUUCAACAUGUATT against HOXD9 | -0.123 (inactive)
24 | GACUUUCAGUUCUUACGAUTT against CCNB3 | 0 (inactive)
25 | GGUAAUCUUUAUGAAGAGATT against GCM1 | 0.0197 (inactive)
26 | GUAUCGAAGUGGAGACAAUTT against NELL1 | -0.466 (inactive)
27 | GGAGGAGAUAGGCACUGAATT against TIGD3 | 0.486 (inactive)
28 | GGAUUGCCCAGGGUUCCUATT against DGKQ | -0.0985 (inactive)
29 | GGAAGAACAUGACAACCAATT against IFIT1 | -0.489 (inactive)
30 | GAAAUAUACUUCAGAUUCATT against SP2 | -0.617 (inactive)
